# Results reported in PubChem BioAssay (NCATS).
# “And” between values parts separate entries of the source, which are not always exact repeats. Identical values can stand only once. Records with an inconclusive call do not appear. Values without a mark were called inactive. The call rests on the fitted dose curve.
# Molecular target: Bile acid receptor (Homo sapiens) (UniProt Q96RI1)
# Experiment: qHTS assay for small molecule agonists of farnesoid X receptor signaling (AID 588527);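 further: series mostly up to about 77 µM; 0% = vehicle basal and 100% = reference agonist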
# Conditions: HEK293T FXR-UAS-bla, beta-lactamase ratio, 16 h; activation: hits give high values
# Summary of the method: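 Agonist-mode beta-lactamase reporter in GeneBLAzer FXR-UAS-bla HEK293T cells, titration up to 92 uM, 16 h exposure at 37 C, CCF4 fluorescence. Response scaled to DMSO (0%) and 100 uM chenodeoxycholic acid (100%), then Hill-fitted for EC50 and efficacy.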
# Chain of Bile acid receptor (Homo sapiens) (Q96RI1 whole entry, looked up): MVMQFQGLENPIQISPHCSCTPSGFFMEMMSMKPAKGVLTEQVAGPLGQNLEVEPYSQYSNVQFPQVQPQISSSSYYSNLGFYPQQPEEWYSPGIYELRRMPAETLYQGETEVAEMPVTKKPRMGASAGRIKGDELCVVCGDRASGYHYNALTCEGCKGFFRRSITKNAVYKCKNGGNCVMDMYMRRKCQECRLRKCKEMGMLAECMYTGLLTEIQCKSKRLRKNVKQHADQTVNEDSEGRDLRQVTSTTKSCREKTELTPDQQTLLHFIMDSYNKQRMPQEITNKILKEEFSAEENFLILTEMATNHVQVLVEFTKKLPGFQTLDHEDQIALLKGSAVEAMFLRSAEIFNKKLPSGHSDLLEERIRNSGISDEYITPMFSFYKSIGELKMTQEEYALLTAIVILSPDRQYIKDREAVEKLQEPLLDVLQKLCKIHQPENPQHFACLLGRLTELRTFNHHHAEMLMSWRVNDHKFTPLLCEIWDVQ
row,SMILES,activation
1,C/C(=N\NC(=O)Nc1cc(F)cc(F)c1)c1ncccc1C(=O)O,-2.37% and 0.898%
2,CCCC1COC(Cn2cncn2)(c2ccc(Cl)cc2Cl)O1 (stereo not given),0.69%
3,O=S(=O)(c1ccc(O)cc1)c1ccc(O)cc1,-2.06%
4,CCOP(=O)(O)C(N)=O,3.28%
5,CCOc1nc(NC)nc(NC(=O)NS(=O)(=O)c2ccccc2C(=O)OC)n1,-2.84%
6,COc1ccc(O)c(C(C)(C)C)c1,-2.62%
7,CCOP(=S)(OCC)SCC(=O)NC(C)C,0.181%
8,NS(=O)(=O)C(F)(F)C(F)(F)C(F)(F)C(F)(F)C(F)(F)C(F)(F)C(F)(F)C(F)(F)F,4.62%
9,Clc1ccc([C@]2(Cn3cncn3)C[C@@H](Br)CO2)c(Cl)c1,-2.66% and -2.04%
10,CCOP(=O)(SC(C)CC)SC(C)CC (stereo not given),-3.29%
11,C/C(=N\C(N)=O)N(C)Cc1ccc(Cl)nc1,2.77%
12,O=S1OC[C@@H]2[C@H](CO1)[C@@]1(Cl)C(Cl)=C(Cl)[C@]2(Cl)C1(Cl)Cl (stereo not given in full),1.84% and 4.33%
13,FC(F)(F)c1ccc(OCCCOc2c(Cl)cc(OCC=C(Cl)Cl)cc2Cl)nc1,-2.38%
14,C=CCC1=C(C)[C@@H](OC(=O)[C@@H]2[C@@H](C=C(C)C)C2(C)C)CC1=O,1.33%
15,Nc1ccc([N+](=O)[O-])cc1Cl,-2.5%
16,CCCCC(CC)C(=O)Cl (stereo not given),-2.28%
17,CCNc1nc(NC(C)(C)C)nc(SC)n1,4.27%
18,CCOP(=O)(OCC)SCSCC,-0.362%
19,CNC(=O)Oc1ccc(N(C)C)c(C)c1,0.727%
20,COC(=O)c1ccccc1CS(=O)(=O)NC(=O)Nc1nc(OC)cc(OC)n1,-0.439%
21,CCOP(=S)(OCC)Oc1cnc2ccccc2n1,1.65%
22,CCOP(=S)(S)OCC,1.65%
23,CCCCN(CC)C(=O)SCCC,3.83%
24,O=[N+]([O-])c1ccc(Oc2ccc(C(F)(F)F)cc2[N+](=O)[O-])cc1,-1.37%
25,C=CC1(C)OC(=O)N(c2cc(Cl)cc(Cl)c2)C1=O (stereo not given),-2.77%
